Only some compounds are listed: those with a hit (about 19% of all), similar ones and a draw of the others.
Pf growth 96h = inhibits malaria parasite growth, 96 h. P. falciparum luciferase reporter growth, 96 h. Potency, µM (titrated, usually from 28.7 µM), inactives show at the highest dose activity change, negative = inhibition, most hits filed as inhibitors. 320,000 tested, 6.9% active. AID 504834; further: potency means the concentration at half of the fitted maximal effect; on the % scale 0 is the no-effect control and ±100 the full control effect
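Cell-based qHTS: luciferase-tagged P. falciparum in erythrocytes (2% hematocrit, 0.05% parasitemia final) incubated with compounds for 96 hours, 37 C, 5% CO2; luciferase detection reagent then added and luminescence measured.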
AMA1-RON2 inh = inhibitors of Plasmodium falciparum AMA1-RON2 interaction. AlphaScreen AMA1-biotinylated RON2 peptide binding. Potency, µM (top dose mostly 58.2 µM), for the others: top-dose activity change, negative = inhibition, most hits filed as inhibitors. 360,000 tested, 0.2% active. AID 720542;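 further: potency means the concentration at half of the fitted maximal effect; 0% = vehicle wells and -100% = peptide control; nearly all actives have a fitted effect of over 45% in size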
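AMA1 (3D7) with his tag at 25 nM final met compounds first, then biotinylated RON2 peptide at 25 nM; detection used donor plus acceptor beads, 10 µg/mL apiece, read by AlphaScreen after 30 min at room temperature.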
SARS PLpro yeast = blocks SARS-CoV papain-like protease in a yeast assay; Potency, µM (doses to about 32.9 µM), for inactives: at the top dose activity, positive = growth rescue, hits mostly activators; 330,000 tested, 0.19% active; AID 485353; S. cerevisiae expressing SARS-CoV PLpro, growth rescue; calls by dose curve; further: potency means the concentration at half of the fitted maximal effect; 0% is about no effect; nearly all actives have a fitted effect of over 55% in size
Shiga toxin inh = blocks Shiga toxin action in Vero cells | 290,000 tested, 9.2% active | inhibition, % at 38.7 µM | Vero cells, Shiga toxin protein synthesis inhibition reporter; in the data active means inhibition mostly above about 28%, no sharp cut-off; inactive means mostly below about 43%; further: 0% is about no effect
Pf growth 48h = inhibits P. falciparum growth in the first generation, 48 h; P. falciparum luciferase growth in erythrocytes, 48 h; 310,000 tested, 5.9% active; Potency, µM (titrated, usually from 28.7 µM), for inactives: top-dose activity change, negative = inhibition, actives largely listed as inhibitors; further: potency means the concentration at half of the fitted maximal effect; on the % scale 0 is the no-effect control and ±100 the full control effect
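Luciferase-expressing P. falciparum in infected erythrocytes (2% hematocrit, 0.1% parasitemia final) in RPMI 1640/0.5% Albumax were exposed to compound for 48 hours at 37 C, 5% CO2; growth read as luminescence.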
Cycloheximide cs = counter-screen hit for Shiga toxin inhibitors, cycloheximide; cell reporter, cycloheximide protein synthesis inhibition counterscreen; max response, %; 300,000 tested, 12% active; AID 2314; in the data active means max response mostly above about 13%, no sharp cut-off; inactive means mostly below about 14%; further: read at 38.3 µM for the half of the compounds with a filed dose; 0% is about no effect
* hit, by the source's call; ? = inconclusive; / = not tested or not shown; [ ] = dose if it differs, or a comment. Unless noted, the call rests on the fitted dose curve; in most records, active means well fitted curve in the direction sought with a large enough effect; inconclusive means small, poorly fitted or top-dose-only effect, or another doubt; inactive means no such curve, though single readings can be large; an effect the other way counts as inactive or inconclusive.

SMILES	Pf growth 96h	AMA1-RON2 inh	SARS PLpro yeast	Shiga toxin inh	Pf growth 48h	Cycloheximide cs
Cc1cnc(C(=O)Nc2cccc(-c3nnc4n3CCCCC4)c2)cn1	?	0.0%	10.7%	-5.0	23.3%	1.0
COC(=O)c1cccc(NC(=O)c2cc3sccc3n2C)c1	3.2%	-14.0%	-4.2%	109.0*	150.3%	28.8*
O=C(Nc1ccc(CN2CCOCC2)cc1)c1ccc(-c2cc(Cl)ccc2Cl)o1	?	-19.8%	-4.5%	19.8	1.85µM*	-3.2
CC1CC(C)CN(CCOc2ccc(Cl)cc2Cl)C1 (stereo not drawn)	?	-9.0%	-4.3%	-15.1	10.4µM*	1.2
COc1ccc(N2CCN(C(=O)CN3CCN(c4nc(-c5ccc(F)cc5)cs4)CC3)CC2)cc1	22.3%	-7.4%	0.0%	-2.3	?	-2.4
O=C(O)c1ccccc1SC1CC(=O)N(c2cccc3ccccc23)C1=O (stereo not drawn)	59.5%	0.0%	-20.9%	20.2	2.08µM*	-2.8
CN1CCN(CC(O)Cn2c3ccccc3c3ccccc32)CC1 (stereo not drawn)	-2.1%	-1.5%	0.2%	-1.0	?	-8.7
Cc1ccccc1-c1cc2nc(C)c(C)c(=O)n2[nH]1	2.8%	-5.8%	-0.4%	35.6*	7.38µM*	23.3*
CC(C)CCOCC(=O)Nc1cccc(C(=O)O)c1	196.2%	-2.0%	-1.3%	120.4*	272.0%	105.1*
COc1cc(NC(=O)c2ccccc2F)ccc1NC(=O)c1cc2ccccc2o1	23.4%	-5.0%	2.7%	-4.7	19.1%	-1.4
O=C(NC1CC1)C1CCN(C2CCN(C(=O)/C=C/c3ccc(F)cc3)CC2)CC1	-29.1%	-16.9%	0.9%	-14.8	19.6%	-5.0
Cc1ccc(CN2CCN(C3CCOCC3)CC2CCO)cc1 (stereo not drawn)	?	9.2%	-0.3%	2.9	28.5%	0.4
Cc1ccc2[nH]c(C)c(/C=N/Nc3nc4ccccc4s3)c2c1	?	19.8%	-29.5%	39.3	-43.1%	51.3*
CCN1C(=O)CC(Sc2ccccc2C(=O)O)C1=O (stereo not drawn)	/	5.6%	-1.3%	-23.3	-81.3%	-4.8
CC(=O)NCC(=O)N1CCCC(C(=O)c2ccc(-c3ccccc3)c(F)c2)C1 (stereo not drawn)	?	-2.0%	-0.9%	3.6	22.7%	2.6
O=C(Cc1csc(-c2ccccc2)n1)NCC(=O)Nc1ccc(F)c(F)c1F	/	-7.1%	-4.9%	/	/	/
O=[N+]([O-])c1cc2c(cc1/C=N/n1c(-c3ccccc3)n[nH]c1=S)OCO2	5.6%	47.9%	5.9%	55.0*	0.0%	43.1*
O=S(=O)(c1ccccc1)N1CCN(c2nnc(-c3ccccc3)c3ccccc23)CC1	4.15µM*	-2.1%	0.1%	-9.1	?	0.5
CN(C)c1ccc(/C=N/N=C2/NC(=O)/C(=C/c3ccc([N+](=O)[O-])cc3)S2)cc1	-26.9%	-8.1%	-4.2%	54.5*	11.8%	28.1*
O=C(CSc1nnc2c(n1)[nH]c1ccc(F)cc12)NCc1ccc(F)cc1	?	3.7%	-4.3%	2.3	14.8%	-4.4
Cc1ccc(-c2cn3cccc(C)c3n2)cc1	?	-17.2%	-3.4%	50.6*	-41.0%	33.4*
COc1ccc(/C=C/C(=O)c2sc(-c3ccccc3)nc2C)cc1	-13.4%	-10.4%	2.0%	-11.3	-19.2%	-0.3
CC(C)C(C(=O)Nc1ccc(S(N)(=O)=O)cc1)N1C(=O)c2ccccc2C1=O (stereo not drawn)	-0.5%	17.5%	0.9%	-4.8	8.2%[5.75 µM]	-4.7
Nc1ccc2oc(C3CCCCC3)nc2c1	?	-2.9%	1.4%	96.5*	91.4%	55.0*
Cc1nc(-c2ccccc2)sc1-c1ccn[nH]1	291.9%	-4.1%	-3.9%	69.3*	182.5%	27.8*
CC(C)N(Cc1ccccc1)C(=O)COC(=O)/C=C/c1cnc2ccccc2n1	43.7%	-9.8%	0.6%	49.6	11.8%	21.1*
Cc1nc(C)c(C(=O)Nc2ccc(Oc3ccccc3)cc2)o1	/	4.0%	-13.7%	25.2*	77.7%	25.6*
COc1ccc(NC(=O)c2ccc3c(c2)OCO3)cc1Cl	10.3%	20.0%	-0.2%	76.2*	-17.0%	66.4*
